Source: PubChem (National Center for Advancing Translational Sciences (NCATS))
S2 tox = cell viability loss in ATXN counter-screen; AID 651635; S2 cells (HEK-293 line with an ATXN2-luciferase reporter) viability, CellTiter-Fluor protease fluorescence, 24 h; 0.49% of 400,000 active; Potency, µM (highest dose often 56.7 µM), actives largely listed as cytotoxic; also: potency is read from the fitted curve at half-maximal effect; nearly all actives have a fitted effect of over 40% in size
MCF10A rerep = induces DNA re-replication in MCF 10a normal breast cells | MCF 10A DNA re-replication, Hoechst nuclear intensity, 48 h | Potency, µM (titrated, usually from 46.1 µM), inactives show at the highest dose activity, positive = re-replication, most hits filed as activators | 2.9% of 350,000 active; also: potency is read from the fitted curve at half-maximal effect; % of control where 0% means no effect; nearly all actives have a fitted effect of over 50% in size
ATXN2 expr inh = reduces ATXN2 reporter expression in HEK-293 cells; HEK-293 ATXN2-luciferase reporter, luminescence, 24 h; Potency, µM (doses to about 57 µM), for inactives: at the highest dose activity change, negative = inhibition, most hits filed as inhibitors; 0.72% of 360,000 active; also: potency is read from the fitted curve at half-maximal effect; % is scaled to controls: 0 for no effect and ±100 for the full control effect; nearly all actives have a fitted effect of over 55% in size
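qHTS (up to 57 uM final) was run with 24 h compound exposure of reporter cells at 37 °C. Each well was multiplexed: SteadyGlo luminescence measured ATXN2-luciferase expression after a fluorogenic Gly-Phe-AFC viability readout (25 uM final).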
PINK1 expr mod = PINK1 expression modulation; PINK1 immunofluorescence, high-content cytometry, 24 h; Potency, µM (doses to about 76.6 µM), inactives show at the top dose activation (PINK1 increase), usual class: activators; 0.2% of 410,000 active; AID 624263; active = well fitted activation curve with a large enough effect; inconclusive = small, poorly fitted or top-dose-only effect; cell line not stated here; also: potency is read from the fitted curve at half-maximal effect; % of control where 0% means no effect; nearly all actives have a fitted effect of over 65% in size
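A stable cell line was treated with compounds at 5 concentrations for 24 hours, with CCCP as control. PINK1 levels and mitochondrial localization were measured by immunofluorescence with mitochondrial, cell and nuclear markers after fixation, read by laser-scanning cytometry.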
SW480 rerep = DNA re-replication induction in SW480 cells; SW480 DNA re-replication, Hoechst DNA content imaging, 48 h; Potency, µM (doses to about 46.1 µM), for the others: at the highest dose re-replication activation, most hits filed as activators; 1.8% of 340,000 active; also: potency is read from the fitted curve at half-maximal effect; % of control where 0% means no effect; nearly all actives have a fitted effect of over 55% in size
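250 cells/well; 23 nL cpd via pin tool; 48 hr, 37 C, 5% CO2; Hoechst 40 min; imager read of total nuclear intensity, ex 405/em 500-530 nm.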
IL-1B inflam inh = blocks inflammasome-driven IL-1 beta release | THP-1 LPS/ATP IL-1B secretion, AlphaLISA, 16 h; stronger effect = lower value | activity change, % at 57.5 µM | 4.7% of 360,000 active | AID 743279; in the data active = activity change below about -50%; inconclusive = mostly about -30% to -49%; also: % is scaled to controls: 0 for no effect and ±100 for the full control effect
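Secreted IL-1B measured by AlphaLISA bead assay after 16 h compound exposure of THP-1 cells; compounds (final up to 57.5 uM) added 1 h before LPS (250 ng/mL) and ATP (1.25 mM) stimulation; lower signal means less secretion.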
* = called active by the depositor; i = inactive; ? = inconclusive; . = no result shown; [ ] = remark or other dose. A selection: hits, their analogues and other compounds. The true share with any hit is near 7.1%. Unless noted, calls follow the shape of the dose curve; as a rule, active = well fitted curve in the direction sought with a large enough effect; inconclusive = small, poorly fitted or top-dose-only effect, or another doubt; inactive = no such curve, though single readings can be large; an effect the other way counts as inactive or inconclusive.

SMILES	S2 tox	MCF10A rerep	ATXN2 expr inh	PINK1 expr mod	SW480 rerep	IL-1B inflam inh
CCCCCCCCNS(=O)(=O)CCNCc1ccc(OC)cc1	i	?	-25%	1%	8%	-61*
CCCn1nc(NC(=O)COC)c2cc3cc(C)ccc3nc21	i	2%	20%	1%	0%	-30
Cc1ccc(C(=O)Nc2cc3cc(Cl)ccc3oc2=O)cc1	.	.	.	6%	.	.
CC(=O)Oc1ccc(N2C(=O)C3C(C2=O)C(C(=O)c2ccc(Cl)cc2)N2CCCC32)cc1 (configuration not stated)	i	18µM*	?	4%	4.6µM*	-101*
CCOC(=O)c1c(C)[nH]c(C)c1C(=O)COC(=O)c1cc2ccccc2cc1O	i	?	-18%	27%	?	-67*
O=C(O)CCc1ccc(-c2ccc(Br)cc2)o1	i	?	18%	1%	5.8µM*	-65*
Cn1cc([N+](=O)[O-])c(C(=O)Nc2ccc(-c3nc4ccccc4[nH]3)cc2)n1	i	21%	-4%	6%	?	-12
c1cnc2nc3c4ccccc4c4ccccc4c3nc2c1	?	10µM*	-17%	2%	23µM*	?
CC(C)c1ccc(C2c3c(-c4ccccc4O)n[nH]c3C(=O)N2CCc2ccccc2)cc1 (configuration not stated)	.	.	.	1%	.	.
CCCCC1C(=O)N(c2ccccc2)N(c2ccc(O)cc2)C1=O (configuration not stated)	7.9µM*	?	5.6µM*	1%	?	-109*
Cc1ccccc1C(c1ncccc1C)N(C)C(=O)C1CCN(CCOc2ccc(Cl)cc2Cl)CC1 (configuration not stated)	25µM*	.	?	-1%	.	?
CCOc1ccccc1-c1cc(C(=O)N/N=C/c2ccc3c(c2)OCO3)c2ccccc2n1	i	15%	45%	2%	5%	8
Cc1ccc(-c2csc(N/N=C/c3ccco3)n2)cc1	i	26%	38%	4%[38.3 µM]	1%	-6
CN(C)CCCN=c1cc(-c2ccccc2)oc2ccc(Cl)cc12	i	20%	-21%	-1%	5%	-50*
Cc1cccc(/N=C/c2sc3ccccc3c2O)n1	i	-4%	.	45µM*	-3%	-2
Cc1ccc(S(=O)(=O)C=CS(=O)(=O)c2ccc(C)cc2)cc1	?	.	.	3%	.	-17
CC(C)Oc1ccc(CNC(=O)c2ccc(CS(=O)Cc3ccccc3Cl)o2)cc1 (configuration not stated)	.	.	.	0%	.	.
O=C(Nc1ccc(F)cc1)c1ccc2c(c1)NC(=O)c1ccccc1S2	?	.	-21%	?	.	.
O=C(CC1Oc2ccccc2NC1=O)NCc1ccccc1 (configuration not stated)	i	30%	4%	0%	0%	5
COc1cccc(-c2coc3c(C)c4oc(=O)c(CCC(=O)O)c(C)c4cc23)c1	i	-1%	1%	-2%	-3%	-60*
Cc1cc(C=O)c(C)n1-c1ccc2c(c1)OCO2	i	1%	.	1%	-1%	-17
Cc1ccccc1CN1C[C@@H]2C[C@@H](c3cn[nH]c3-c3ccc(F)cc3)N3CCC[C@@]23C1=O	i	20%	-21%	-1%	39%	-51*
O=[N+]([O-])c1ccc(-c2cnc(SC(c3ccccc3)c3ccccc3)[nH]2)cc1	i	?	-29%	?	?	-52*
Nc1ccc2oc(Cc3ccc(Cl)cc3)nc2c1	.	.	.	3%	.	.
C=CCn1c(=N)c(C(=O)NCCCOC)cc2c(=O)n3cccc(C)c3nc21	.	4.1µM*	-7%	0%	?	-18
SMILES	S2 tox	MCF10A rerep	ATXN2 expr inh	PINK1 expr mod	SW480 rerep	IL-1B inflam inh
COc1ccc(-n2c(=O)c3c4c(sc3n(Cc3cc(=O)n5c(C)cccc5n3)c2=O)CCC4)c(OC)c1	i	.	-1%	2%	.	.
CCc1cc(C(=O)N2CCOc3ccc(CN4CCN(Cc5ccccn5)CC4)cc3C2)no1	i	.	.	-1%	.	.
COC(=O)c1ccc(N2CCOCC2)c(NC(=O)Nc2cccc(OC)c2)c1	?	7%	32µM*	0%	-5%	25
Cc1ccc(C)c(C(=O)CN2C(=O)NC3(CCc4ccccc43)C2=O)c1 (configuration not stated)	i	13%	4%	-1%	-10%	4
Cc1ccc2cccc(OCC(=O)Nc3cccc(S(=O)(=O)N4CCCC4)c3)c2n1	i	?	-26%	-1%	2%	-71*
CN(C)CC(CCCCC(CN(C)C)C(=O)c1ccccc1)C(=O)c1ccccc1 (configuration not stated)	i	?	11%	16%	10µM*	-72*
CCOCCCNC(=S)N1CCCN(c2nc3cc(C)c(C)cc3cc2C#N)CC1	?	?	?	0%	?	-5
CCN1CCN(S(=O)(=O)c2ccc(Cl)c(C(=O)NCc3nc4ccccc4[nH]3)c2)CC1	i	?	-23%	0%	10µM*	-2
COC(=O)c1cc(CNC(=O)c2ccccc2OC)cc(NC(=O)c2ccccc2F)c1	?	.	.	0%	.	.
Nc1nc(CSc2ccc(Cl)cc2)nc(N2CCCCC2)n1	i	5%	2%	10%	-1%	-59*
CCCC(CCC)C(N)=O	i	.	.	.	.	.
OCCC1CN(Cc2cnc(-c3cccc4ccccc34)nc2)CCN1C1CCCCC1 (configuration not stated)	i	9%	.	-1%	1.8µM*	-23
NS(=O)(=O)c1ccc(N/N=C/c2cn(-c3ccccc3)nc2-c2cccs2)cc1	i	13µM*	1%	-1%	?	-61*
COc1ccc(CN2C(=O)c3ccccc3C2C(=O)NC2CCCCCC2)c(OC)c1 (configuration not stated)	?	-2%	-25%	0%	13%	-54*
Cc1cccc(C)c1OCc1nc2ccccc2c(=O)n1/N=C/c1c[nH]c2ccccc12	?	8%	-8%	0%	14%	-11
CCOC(=O)c1cccc(NC(=O)N2Cc3ccccc3Oc3ncccc32)c1	.	.	.	-1%	.	.
CC1CCC(C(=O)NC(C(=O)OCC(=O)c2ccc(Br)cc2)C(C)C)CC1 (configuration not stated)	i	.	-28%	10%	.	.
CC(C)NC(=O)c1ccc2c(c1)N(Cc1ccccc1)C(=O)C(C)(C)O2	i	12%	-31%	3%	2%	-52*
O=C(/C=C/c1ccco1)NC(=S)Nc1ccc(N2CCOCC2)c(Cl)c1	i	?	-12%	24%	5.2µM*	21
CCc1ccc(Nc2ncc3c(n2)CC(C)CC3=O)cc1 (configuration not stated)	i	3%	62%	3%	-6%	-4
CSc1ccccc1NC(=O)CN(Cc1ccc(Cl)cc1)S(C)(=O)=O	i	2%	-11%	.	1%	-63*
C#CCOCCOCCOCCNc1nc(N2CCOCC2)nc(N2CCN(C(=O)CCCCCCCCCCNC(=O)[C@@H](CCSC)n3cc(CCO)nn3)CC2)n1	i	19%	-6%	-1%	1%	?
O=C(Cc1ccccc1)Nc1cc(-c2nc3cc(Cl)ccc3o2)ccc1Cl	i	.	37%	6%	.	.
Cc1cc(=O)[nH]c(N/N=C/c2c(F)c(F)c(F)c(F)c2F)n1	i	-3%	-21%	1%	1%	-92*
O=C(Nc1ccc(N2CCN(C(=O)c3ccco3)CC2)cc1)c1ccccc1	?	2%	22%	3%	4%	-22
